In the library only some 3.2% were active in any assay of this set; here they are far more common.
CHT allo act – allosteric activators of human choline transporter CHT. Q9GZV3. CHT-expressing cells, membrane potential dye, choline EC20; hits give high values; LV-AA mutant CHT in HEK293 cells. B-score at 10 µM. hit rate 0.49% among 310,000. AID 488977;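 active = initial fluorescence not abnormally high and integrated response B-score, plate-corrected, over 3 SD above library mean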
CHT inh – human CHT choline transport inhibition; CHT-expressing cells, membrane potential dye, choline response; hits give low values; B-score at 10 µM; hit rate 0.86% among 310,000;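 active = B-score over 3 SD under the library average, and starting fluorescence ratio not unusually high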;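 note: choline stimulus applied at its EC90 after an EC20 pre-addition; B-score computed on integrated fluorescence ratio after choline addition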
Kir21 block – blocks the mouse Kir2.1 inward-rectifier potassium channel | B-score at 10 µM | P35561 | AID 1672 | HEK293-Kir2.1, FluxOR thallium flux fluorescence; hits give low values | hit rate 0.85% among 310,000;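 active = fluorescence ratio B-score at or below minus 3 SD of library scores, with starting-brightness B-score within 2 SD, cut at about -4.2 in these data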;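 note: channel flux triggered by added potassium and thallium sulfate stimulus; B-score of peak minus minimum fluorescence over baseline after thallium stimulus; more negative B-score means stronger Kir2.1 block with less thallium influx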
ANO1 activ – activators or potentiators of mouse TMEM16A chloride channel | B-score at 10 µM | HEK293 TMEM16A/YFP-H148Q/I152L, iodide quench fluorescence; hits give low values | Q8BHY3 | AID 623877 | hit rate 0.3% among 340,000;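 active = fluorescence-ratio B-score plate-corrected deviation score at least 3 library SD below zero, with starting fluorescence score within 5 deviations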;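 note: channel opened by trigger with iodide after compound preincubation; score built on the fluorescence ratio of max minus min over baseline; more negative score means more quench and so TMEM16A activation or potentiation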
ANO1 block – mouse TMEM16A channel inhibition, primary screen; HEK293 TMEM16A/YFP iodide influx fluorescence, ionomycin; hit rate 1.2% among 310,000; normalized B-score (activity score, 25-100; higher = stronger inhibition) at 10 µM; AID 588511;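 active = ratio plate-corrected score three or more library SD toward inhibition, starting fluorescence score within five deviations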;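 note: score derived from kinetic fluorescence span divided by baseline fluorescence per well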
Rce1 inhib – blocks yeast Ras-converting enzyme; AID 2563; yeast membranes, quenched prenylated peptide cleavage fluorescence; Q03530; calls only; hit rate 0.27% among 290,000;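 active = fall in fluorescence gain of 50% or more versus controls, with final raw signal at or below 3038400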
Target sequence (Q03530 whole entry, looked up): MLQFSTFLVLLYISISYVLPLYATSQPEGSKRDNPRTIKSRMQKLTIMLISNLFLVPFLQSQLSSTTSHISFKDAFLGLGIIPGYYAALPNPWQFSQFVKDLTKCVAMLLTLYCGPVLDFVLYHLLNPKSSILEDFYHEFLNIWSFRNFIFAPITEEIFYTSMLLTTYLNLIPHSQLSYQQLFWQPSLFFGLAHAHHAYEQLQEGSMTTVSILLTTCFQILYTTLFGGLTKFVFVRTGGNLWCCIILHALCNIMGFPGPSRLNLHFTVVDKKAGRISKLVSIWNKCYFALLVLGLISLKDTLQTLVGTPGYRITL
CHT act confirm – human CHT activation, confirmatory screen. shares compounds with CHT allo act. CHT-expressing cells, membrane potential dye fluorescence (FDSS); % of choline EC20–EC90 response window; HEK293 expressing CHT LV-AA mutant; choline added at its EC20. activation, % at 10 µM. hit rate 91% among 2,500. AID 504833;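 active = primary screen active, with duplicate mean activation above negative control mean plus 3 SD, cut at about 11% in these data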
HEK293 MP dye – counter-screen for CHT activators: effect in parental HEK293 cells. shares compounds with CHT allo act. membrane potential dye fluorescence (FDSS); measured after EC20 choline addition. ratio readout change at 10 µM, hits read low. hit rate 62% among 2,500. AID 623908;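 active = duplicate-averaged ratio beyond 3 SD from buffer wells, up or down, though filed actives are nearly all decreases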
Each line names hits and unclear results; the compound was inactive in the other large screens (follow-up assays come after a bar, where shown); ! = repeats disagree.

S=C(NCc1ccco1)N1CCN(c2nc(-c3ccccc3)cs2)CC1	none
CN(C)c1cc(NC(=O)CN2CCOCC2)c2ccccc2n1	CHT allo act 6.7 | CHT act confirm 33 | HEK293 MP dye -45
CCCCCCCCCCOC(=O)Cn1c(COc2ccc(OC)cc2)[n+](C)c2ccccc21	CHT allo act 13, Kir21 block -8.6, ANO1 block 25! | CHT act confirm 28 | HEK293 MP dye -42
CC(C)(C)n1nc2c(c1NC(=O)c1cc(Cl)ccc1[N+](=O)[O-])CS(=O)(=O)C2	CHT allo act 7.2 | CHT act confirm 39 | HEK293 MP dye inactive
CCn1c(SCC(=O)c2cccs2)nnc1-c1cccs1	none
CN1CCN(/N=C/c2nc(-c3ccc(Cl)cc3)n3ccccc23)CC1	none
CN(C)CCCN(C(=O)c1ccco1)c1nc2c(F)cccc2s1	none | CHT act confirm 45 | HEK293 MP dye -58
CN1CCN(CC(=O)Nc2sc3c(c2C(=O)Nc2ccccc2)CCCC3)CC1	none | CHT act confirm 45 | HEK293 MP dye -31
CC(C)c1ccc(OCC(=O)NCCO)cc1	none
Cc1cc(C(=O)COC(=O)C2=NNC(=O)CC2)c(C)n1-c1ccccc1	none
COc1ccc(C(=O)Nc2cc(C)nc3ccccc23)cc1OC	none (no result: Rce1 inhib)
Cc1oc2ccc(OCc3ccc(Br)cc3)cc2c1C(=O)O	none
Cc1cc(N2CCN(C)CC2)ccc1NC(=O)c1ccc(-c2ccc(Cl)cc2)o1	none | CHT act confirm inactive | HEK293 MP dye inactive
COc1ccc(-n2c(-c3ccc(Cl)cc3)c[n+]3c2CCc2ccccc2-3)cc1	CHT allo act 8.2 | CHT act confirm 86 | HEK293 MP dye -29
Clc1ccc(-c2c[n+]3c(n2-c2ccccc2)SCC3)cc1	none | CHT act confirm 43 | HEK293 MP dye -28
Cc1cc(Nc2ccccc2O)c2ccccc2n1	CHT allo act 6.7 | CHT act confirm 39 | HEK293 MP dye -37
Clc1ccc(-c2nc3ccncc3[nH]2)cc1	CHT allo act 6.8 | CHT act confirm 52 | HEK293 MP dye -51
COc1ccc([N+](=O)[O-])cc1N(CC(O)CN(C)C)S(=O)(=O)c1ccc(C)cc1 (configuration not stated)	none
COc1ccc(C(C)n2c(C)c3c(C)nnc(C)c3c2C)cc1 (configuration not stated)	CHT allo act 6.61 | CHT act confirm 55.7 | HEK293 MP dye -44.9
COc1ccc(S(=O)(=O)N(C)C)cc1NC(=O)CN1C(=O)NC2(CCCC2)C1=O	none
COc1ccccc1N1CCN(C2CCCN(C(=O)c3ccsc3)C2)CC1 (configuration not stated)	none
CCOC(=O)C1=C(C)NC(=O)NC1C(C)C (configuration not stated)	none
CCCC(c1nnnn1Cc1ccc(F)cc1)N1CCN(C2CCCCC2)CC1 (configuration not stated)	CHT allo act 10.2 | CHT act confirm 36.4 | HEK293 MP dye inactive
CN(C)c1ccnc(Nc2ccccc2)c1C#N	CHT allo act 6.3 (no result: Rce1 inhib) | CHT act confirm 52 | HEK293 MP dye -35
COc1ccc(CCNc2oc(Cc3cccc4ccccc34)nc2C#N)cc1OC	none
CCCCC[n+]1ccn(-c2nc3ccccc3nc2[N-]S(=O)(=O)c2ccccc2)c1	none
COc1ccc(-n2c(-c3ccccc3)nnc2-c2ccc(Cl)cc2)cc1	none
O=c1ccncn1C1OC(CO)C(O)C1O (configuration not stated)	none (no result: CHT allo act, CHT inh, Kir21 block, ANO1 block, Rce1 inhib)
COc1ccccc1C(CC(=O)O)NS(=O)(=O)c1ccc2c(c1)N(C(C)=O)CC(C)O2 (configuration not stated)	none
Fc1ccc(-c2cn(-c3ccccc3)c3[n+]2CCS3)cc1	none | CHT act confirm 51 | HEK293 MP dye -42
COc1ccccc1/C=C/C(=O)NCC(=O)N=Nc1c(O)[nH]c2ccccc12	none
Nc1cccc2nc3ccccc3cc12	CHT allo act 13, Rce1 inhib active | CHT act confirm 27 | HEK293 MP dye -55
NC(N)=Nc1nc(-c2ccccc2)c2cc(F)ccc2n1	none | CHT act confirm 28.8 | HEK293 MP dye -47.8
Cc1cc(C)n2nc(CNS(=O)(=O)c3ccc(F)c(C)c3)nc2n1	none
Cc1ccc(S(=O)(=O)CC(O)COc2ccc(C#N)cc2)cc1 (configuration not stated)	none
CCn1ncc(NC(=S)NCCc2ccc(OC)c(OC)c2)c1C(N)=O	none
CCN1CCCC(Sc2nc3c([nH]2)c(=S)n(C)c(=O)n3C)C1 (configuration not stated)	none | CHT act confirm 29 | HEK293 MP dye -26
COC(=O)c1ccc(NC(=O)CCN2CCN(Cc3ccccc3)CC2)cc1	none (no result: Rce1 inhib)
C[n+]1ccc(/C=C/c2cccs2)cc1	none | CHT act confirm 62 | HEK293 MP dye -42
CC(C)C(NC(=O)CCNC(=O)c1ccc([N+](=O)[O-])cc1)c1nc2ccccc2[nH]1 (configuration not stated)	none (no result: CHT allo act, CHT inh, Kir21 block, ANO1 block, Rce1 inhib)
COc1ccc(OC)c2c(C)cc(N3CCCN(C)CC3)nc12	CHT allo act 8 | CHT act confirm 46 | HEK293 MP dye -74
C/C(N)=C(/C#N)C(=O)COC(=O)Cc1coc2ccc3ccccc3c12	none
CC[n+]1c(/C=C/N(C)c2ccccc2)oc2ccc(F)cc21	none | CHT act confirm 29.9 | HEK293 MP dye -39.2
O=C(CNc1cccc(F)c1)Nc1cccc(S(=O)(=O)N2CCCCC2)c1	none (no result: CHT allo act, CHT inh, Kir21 block, ANO1 block, Rce1 inhib)
Cc1ccc(C(=O)N(C)CCOc2ccccc2)cc1S(=O)(=O)N1CCOCC1	none (no result: CHT allo act, CHT inh, Kir21 block, ANO1 block, Rce1 inhib)
CC1(C(=O)c2ccccc2)C2c3c(ccc4ccccc34)OC(=O)C21C(=O)N1CCOCC1 (configuration not stated)	CHT allo act 7.3 | CHT act confirm 16 | HEK293 MP dye inactive
NC1=Nc2cccc3cccc1c23	none | CHT act confirm 45 | HEK293 MP dye -65
Cc1cc(N)c2ccccc2n1	CHT allo act 8 | CHT act confirm 65 | HEK293 MP dye -55
CCC(=O)N1CCc2cc(S(=O)(=O)CCC(=O)N(C)c3ccc(OC)cc3)ccc21	none
